Hit rate of the full screen: of about 340,000 compounds, about 270 (0.079%) were called active. The sample holds actives, similar compounds and a random draw of the others, so the mix is not that of the screen.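 How the source made its calls: active means activation above a cutoff set at the mean over all compounds plus 3 SD (cut at about 18% in these data); inactive means the rest.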
The compounds below were run against cAMP-dependent protein kinase catalytic subunit beta (Homo sapiens) + cAMP-dependent protein kinase type II-beta regulatory subunit (Homo sapiens) (UniProt P22694+P31323) (assay: activators of PKA-R2B holoenzyme, primary screen, biochemical, fluorescence polarization, Cy5-IP20, human (AID 504700;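 further: higher means more holoenzyme dissociation and a rise in polarization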)). Settings: PKA-R2B holoenzyme dissociation, at 11.4 µM, active compounds read high, 0% DMSO only, 100% 113 µM cGMP, R2B truncated from residue 108, S112A mutant.
Sequence of cAMP-dependent protein kinase catalytic subunit beta (Homo sapiens) + cAMP-dependent protein kinase type II-beta regulatory subunit (Homo sapiens) (P31323 whole entry, looked up, other chains not shown, the tested form may be a part): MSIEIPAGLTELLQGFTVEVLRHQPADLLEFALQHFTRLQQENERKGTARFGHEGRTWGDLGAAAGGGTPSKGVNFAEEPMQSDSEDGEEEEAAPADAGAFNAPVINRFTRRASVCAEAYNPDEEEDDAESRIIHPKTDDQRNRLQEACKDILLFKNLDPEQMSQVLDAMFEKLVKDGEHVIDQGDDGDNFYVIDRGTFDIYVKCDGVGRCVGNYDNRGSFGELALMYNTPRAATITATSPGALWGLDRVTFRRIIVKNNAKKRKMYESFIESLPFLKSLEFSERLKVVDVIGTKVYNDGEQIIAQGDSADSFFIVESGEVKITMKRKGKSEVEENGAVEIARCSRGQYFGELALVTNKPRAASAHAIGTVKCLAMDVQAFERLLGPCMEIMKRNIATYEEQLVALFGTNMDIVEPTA

activation, inactive:
COc1cc(C)c(CN2CCN(C(=O)CCC(=O)c3ccc(C)s3)CC2)cc1OC -4.23%
C[C@@H]1CN([C@@H](C)CO)C(=O)c2cc(NS(C)(=O)=O)ccc2O[C@@H](C)CCCCO[C@H]1CN(C)C(=O)Nc1ccc2c(c1)OCO2 3.71%
O=C(OCc1cn([C@@H]2C[C@H](c3ccc(Cl)cc3)N(Cc3cccs3)C[C@H]2O)nn1)c1ccccc1 -14.6%
O=C(OCc1cn([C@H]2C[C@H](c3ccccc3)N(C(=O)c3cccs3)C[C@@H]2O)nn1)c1ccccc1 4.15%
O=C(N=C1SC2CS(=O)(=O)CC2N1Cc1ccccc1)c1ccccc1 (stereo not drawn) 1.79%
C[C@@H]1CN([C@H](C)CO)C(=O)c2cc(Br)cnc2O[C@@H]1CN(C)Cc1cncnc1 2.5%
COc1cccc(OC)c1C(=O)N1CCN(Cc2ccccc2F)CC1 -3.43%
Cc1cccc(C(=O)NC2CCN(CC(=O)Nc3cccc(Cl)c3)CC2)c1 -3.65%
O=S1(=O)CCN(Cc2ccccc2)CC1 -1.42%
Cc1ccc(S(=O)(=O)N2C[C@H]3n4c(=O)ccc(=O)n4C[C@H](OC(=O)NC4CCCC4)[C@@]3(O)C2)cc1 8.63%
CCCCN1CC(C)(C)[C@H](CC(=O)Nc2ccc(Br)cc2)C1=O -7.25%
O=NN(CCCl)C(=O)NCCc1cccc[n+]1[O-] -9.83%
O=C(Nc1ccc2c(c1)[C@@H]1C[C@@H](CC(=O)N3CCCCC3)O[C@@H](CO)[C@@H]1O2)NC1CCCCC1 -11.6%
Cc1ccc(CN(C)C[C@@H]2OCc3cnnn3CCCC(=O)N([C@@H](C)CO)C[C@H]2C)cc1 -5.57%
COc1ccc(-c2cnc3c(c2)C(=O)N([C@H](C)CO)C[C@@H](C)[C@H](CN(C)Cc2ccccc2)O3)cc1 5.52%
CC1(C)CN(CCc2ccccc2)C(=O)[C@H]1CC(=O)Nc1ccc(Br)cc1 -0.64%
O=c1[nH]c2ccccc2n1C1CCN(CCOc2ccccc2)CC1 -11%
C[C@H]1Cn2cnc(C(=O)N[C@H](C)c3ccccc3)c2C(=O)N1 1.6%
COc1ccc2nc(-c3ccccn3)ccc2c1 -2.17%
COc1ccc([N+](=O)[O-])cc1NC(=O)C(C)OC(=O)C1c2ccccc2Oc2ccccc21 (stereo not drawn) -4.93%
CCC(C)(C)NC(=O)CN(C(=O)CCC(=O)Nc1nccs1)c1ccc2c(c1)OCO2 6.11%
CN(Cc1ccccc1)C(=O)CCC1CCN(C(=O)c2ccco2)CC1 2.88%
O=C1[C@H]2[C@@H](c3ccc(C(F)(F)F)cc3)N[C@]3(CCCN(Cc4ccc(Cl)cc4)C3=O)[C@H]2C(=O)N1Cc1ccccc1 -7.06%
C[C@@H]1CN([C@H](C)CO)S(=O)(=O)c2ccc(C#C[C@@H](C)O)cc2O[C@@H]1CN(C)Cc1ccc(-c2ccccc2)cc1 -12.3%
CCc1cccc(CC)c1N1C(=O)CC(Sc2ccccc2N)C1=O (stereo not drawn) 3.56%
O=C(C1CCCO1)N1CCN(C(=O)C23CC4CC(CC(C4)C2)C3)CC1 (stereo not drawn) 7.92%
O[C@H]1C[C@H](c2ccc(Cl)cc2)N(Cc2cccs2)C[C@@H]1n1cc(C2CC2)nn1 -5.34%
Cc1noc(C)c1NC(=O)N(C)C[C@@H]1Oc2cc(Br)ccc2S(=O)(=O)N([C@@H](C)CO)C[C@H]1C -6.5%
O=C(O)C1CCCN1c1nc(Cl)ccc1[N+](=O)[O-] (stereo not drawn) 5.76%
S=C(NN=Cc1ccccn1)Nc1ccccn1 12.6%
c1ccc(CNCc2ccc(CNCc3ccccc3)cc2)cc1 -1.27%
CC1=C(C(=O)N2CCOCC2)CC(CC(=O)NCc2ccco2)C(=O)N1Cc1ccc(F)cc1 (stereo not drawn) -2.68%
COC(=O)[C@H]1C[C@H](OC(=O)NCc2ccccc2)[C@@]2(O)CN(S(=O)(=O)c3ccc(C)cc3)CC2[C@H]1C(=O)OC (stereo partly drawn) 1.85%
Cc1c(NC(=O)COC(=O)/C=C/c2cccc(F)c2)c(=O)n(-c2ccccc2)n1C -14.1%
O=C(OCc1ccccc1)N1CCC2CC1c1cc(N3CCN(S(=O)(=O)c4cc(Cl)cc(Cl)c4)CC3)ccc12 (stereo not drawn) -12.1%
Cc1sc2nc(-c3ccccc3F)oc(=O)c2c1C -7.56%
CN(c1ccccc1)S(=O)(=O)c1ccc(C(=O)NCc2cccnc2)cc1 -3.42%
COc1ccc(-c2ccc(CN3C(CC(C)C)C(=O)N(Cc4cn(CC5CCCCC5)nn4)CCS3(=O)=O)cc2)cn1 (stereo not drawn) 5.33%
COc1ccccc1C1SCCN1C(=O)c1ccc([N+](=O)[O-])cc1 (stereo not drawn) 0.16%
CCC(Oc1ccccc1)C(=O)OCC(=O)Nc1c(C)nn(-c2ccccc2)c1C (stereo not drawn) -5.13%
CSc1ncnc2c1ncn2CCCNCc1cccs1 2.56%
Cc1cn([C@H]2C[C@H](O)[C@@H](CNC(=O)[C@H](N)Cc3cccnc3)O2)c(=O)[nH]c1=O 3.26%
CCN1C(=O)[C@H]2[C@@H](c3ccccc3)N[C@]3(CCCN(Cc4ccc(C)cc4)C3=O)[C@H]2C1=O 0.79%
CC(C)[C@H](NC(=O)c1ccccc1F)C(=O)Nc1cccc(S(=O)(=O)N2CCOCC2)c1 4.82%
COc1ccc(C(=O)NCC2CCCO2)cc1S(=O)(=O)NCc1ccc(Cl)cc1 (stereo not drawn) -8.65%
COc1cc(C(=O)N2CCOC23CCN(Cc2ccccc2)CC3)cc(OC)c1OC 5.01%
O=C(CCN1CCCCC1)Nc1ccc(F)c(F)c1 -4%
O=C(OCC(=O)N1CCCCCC1)c1cccc(Cl)c1Cl -0.23%
NC(=O)C1CCN(C(=O)c2ccc(C(F)(F)F)cc2)CC1 -0.72%
Cc1ccccc1NC(=O)Cc1nc(COC(=O)C(C)(C)Oc2ccc(Cl)cc2)cs1 3.15%
Nc1cccc(OCCCCCOc2cccc(N)c2)c1 5.43%
O=C(c1ccc(CS(=O)Cc2ccccc2Cl)o1)N1CCN(c2ccccc2)CC1 (stereo not drawn) 2.13%
CC1=C(C(=O)N2CCOCC2)CC(CC(=O)NCC2CCCCC2)C(=O)N1Cc1ccc(F)cc1 (stereo not drawn) -0.55%
COc1ccc(S(=O)(=O)N2CCCCC2)cc1C(=O)NC1CCS(=O)(=O)C1 (stereo not drawn) -9.4%
Cc1ccc(-c2ccc(C3=CC(=O)CC(C)(C)C3=O)cc2)cc1 9.99%
O=C(CC(CC(=O)c1ccccc1)c1ccco1)c1ccccc1 -2.04%
O=C(COC(=O)CCc1c[nH]c2ccccc12)Nc1cccc(Cl)c1 1.73%
COc1ccc(C(CNC(=O)c2ccc(OCc3cscn3)cc2)N2CCCC2)cc1 (stereo not drawn) 3.82%
COC(=O)c1ccccc1N=NNc1ccc([N+](=O)[O-])cc1 7.66%
COc1ccc([C@H]2N[C@]3(CCCN(Cc4ccco4)C3=O)[C@H]3C(=O)N(C)C(=O)[C@@H]23)cc1 -1.07%
O=S(=O)(NCCc1ccccc1)c1ccccc1 -0.17%
CNC(=O)c1ccc(CN(C)C(=O)c2cc(C3CC3)nc3c2cnn3C(C)C)cc1 -10%
COc1ccc(CN2C(=O)C(CC(=O)NCCN3CCOCC3)CC(C(=O)N(C(C)C)C(C)C)=C2C)cc1 (stereo not drawn) -6%
CCOc1ccc(S(=O)(=O)NCCC(=O)NNC(=O)c2ccc(F)cc2)cc1 -0.05%
C[C@@H]1CN([C@@H](C)CO)C(=O)CCCn2cc(nn2)CO[C@H]1CN(C)S(=O)(=O)c1ccc(-n2cccn2)cc1 -4.5%
CCN(CC)C(=O)C1=C(C)N(Cc2ccc(F)cc2)C(=O)C(CC(=O)NCc2cccc3ccccc23)C1 (stereo not drawn) 1.37%
O=C(Nc1cc(F)ccc1F)c1ccc2c(=O)n3c(nc2c1)CCC3 0.72%
Cc1ccc(NC(=O)c2ccco2)cc1 4.37%
O=C(NCCOc1ccccc1)N1[C@H]2CC[C@@H]1C=C(c1ccc(F)cc1OCc1ccccc1)C2 -0.02%
COc1ccc(NC2CCCN(C(=O)c3ccccc3-c3ncc[nH]3)C2)cc1 (stereo not drawn) -6.86%
COCOCCn1cc(CN2CCS(=O)(=O)N(Cc3ccc(-c4ccc(OC)cc4)cc3)C(CC(C)C)C2=O)nn1 (stereo not drawn) -14.1%
Cc1nonc1C(=O)N/N=C/c1ccc(O)cc1 -0.48%
O=C(C[C@H]1C[C@@H]2c3cc(NC(=O)C4CCC4)ccc3O[C@@H]2[C@H](CO)O1)NC1CCCCC1 -4.88%
COc1cccc(Nc2nnc(SCC(=O)N3CC(=O)Nc4ccccc43)s2)c1 -4.91%
O=C(c1ccccc1)N1CCN(c2cc(-c3ccccc3)nc3cc(-c4cccc(Cl)c4)nn23)CC1 -2.44%
O=C(COC(=O)c1ccc(S(=O)(=O)N2CCCCCC2)cc1)Nc1ccccc1C(F)(F)F -16.8%
C[C@H]1CN([C@@H](C)CO)C(=O)c2cc(-c3cccc(F)c3)cnc2O[C@@H]1CN(C)S(C)(=O)=O 4.49%
CNC(=O)C[C@H]1C(=O)N(Cc2ccccc2)C[C@@H]1CSC -9.1%
CSc1ncccc1C(=O)N1CCCC(Nc2ccc(F)c(F)c2)C1 (stereo not drawn) -3.17%
CCOC(=O)c1cc(-c2sc(NC(=O)c3ccccc3)nc2C)n(CCO)n1 -2.07%

activation, active:
O=C(CCCN1C(=O)c2cccc3cccc(c23)C1=O)N1CCN(Cc2ccc3c(c2)OCO3)CC1 18.8%
CC(C)(C)c1ccc(C(=O)N2CCC(C(=O)N3CCCCC3)CC2)cc1 19.2%
COc1ccc(C/C(C)=N/NC(=O)c2ccncc2)cc1 18.7%
